# Experimental data from PubChem BioAssay (NCATS).
# Inconclusive results are not listed. Where a call stands in place of a potency, no number is given. Active and inactive are the calls of the source. Calls follow the shape of the dose curve; as a rule, active = well fitted curve in the direction sought with a large enough effect; inconclusive = small, poorly fitted or top-dose-only effect, or another doubt; inactive = no such curve, though single readings can be large; an effect the other way counts as inactive or inconclusive.
# Experiments:
# [1] = qHTS of pediatric cancer cell lines to identify multiple opportunities for drug repurposing: Confirmatory screen for RD cells (AID 1347124);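 also: cells exposed to compound for 48 h before viability readout; nearly all actives have a fitted effect of over 65% in size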; also: potency is read from the fitted curve at half-maximal effect
# How it was run: (§1)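 Viability after 48 h compound treatment at 37C, 500-1,000 cells/well, read as ATP luminescence with CellTiter-Glo. Primary screens used 11-point (MIPE, 0.78 nM-46 µM) or 8-point (NPC, 0.59 nM-46 µM) final concentrations; follow-up screens used 11-point dilutions.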
# [2] = qHTS of pediatric cancer cell lines to identify multiple opportunities for drug repurposing: Confirmatory screen for Saos-2 cells (AID 1347127); also: nearly all actives have a fitted effect of over 60% in size; also: potency is read from the fitted curve at half-maximal effect
# How it was run: as §1
# [3] = qHTS of pediatric cancer cell lines to identify multiple opportunities for drug repurposing: Confirmatory screen for OHS-50 cells (AID 1347128);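 also: compound exposure lasted 48 h at 37 degrees C; nearly all actives have a fitted effect of over 55% in size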; also: potency is read from the fitted curve at half-maximal effect
# How it was run: as §1
# [4] = qHTS of pediatric cancer cell lines to identify multiple opportunities for drug repurposing: Confirmatory screen for SK-N-SH cells (AID 1347129);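 also: cells exposed to compound for 48 h before viability read; nearly all actives have a fitted effect of over 60% in size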; also: potency is read from the fitted curve at half-maximal effect
# How it was run: as §1
# [5] = qHTS of pediatric cancer cell lines to identify multiple opportunities for drug repurposing: Confirmatory screen for Rh18 cells (AID 1347125); also: nearly all actives have a fitted effect of over 55% in size; also: potency is read from the fitted curve at half-maximal effect
# How it was run: as §1
# [6] = qHTS of pediatric cancer cell lines to identify multiple opportunities for drug repurposing: Confirmatory screen for Rh30 cells (AID 1347126); also: nearly all actives have a fitted effect of over 55% in size
# How it was run: as §1
# [7] = tested on: Zika virus NS2B-NS3 protease (unlinked); assay: Optimization of GU AMC qHTS for Zika virus inhibitors: Unlinked NS2B-NS3 protease assay (AID 1347151); also: series mostly up to about 52 µM; nearly all actives have a fitted effect of over 80% in size
# How it was run: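 In this qHTS, compounds acted on 25 nM unlinked Zika NS2B–NS3 in pH 8.0 Tris/Tween buffer. Cleavage of an AMC peptide ran 15 min at room temperature, to about 20% conversion.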
# [8] = tested on: Zika virus NS2B-NS3 protease (linked construct); assay: Confirmatory screen NINDS AMC qHTS for Zika virus inhibitors (AID 1347152); also: nearly all actives have a fitted effect of over 70% in size; also: potency is read from the fitted curve at half-maximal effect
# How it was run: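 Concentration-response confirmation used the NINDS linked protease (NS2B hydrophilic domain joined to NS3 protease domain), 1 nM, with a 15-min compound preincubation. Substrate, Nle-KRR-AMC at 10 microM, was read by UV fluorescence before and after 15 min.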
# [9] = qHTS of pediatric cancer cell lines to identify multiple opportunities for drug repurposing: Confirmatory screen for Rh41 cells (AID 1347123);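 also: potency is read from the fitted curve at half-maximal effect; 48 h compound exposure; nearly all actives have a fitted effect of over 60% in size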
# How it was run: as §1
# Furin (Homo sapiens) = Furin (Homo sapiens) (UniProt P09958); assay: Furin counterscreen qHTS for Zika virus inhibitors (AID 1347149); also: nearly all actives have a fitted effect of over 70% in size; also: potency is read from the fitted curve at half-maximal effect
# How it was run: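 Counterscreen measures cleavage of 2 microM BOC-RVRR-AMC, below its ~15 microM Km, by 5 nM full-length human furin at pH 7.0 after a 15-min compound preincubation. Inhibition derives from the 15-min fluorescence increase at 37C.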
# Sequence of Furin (Homo sapiens) (P09958 whole entry, looked up): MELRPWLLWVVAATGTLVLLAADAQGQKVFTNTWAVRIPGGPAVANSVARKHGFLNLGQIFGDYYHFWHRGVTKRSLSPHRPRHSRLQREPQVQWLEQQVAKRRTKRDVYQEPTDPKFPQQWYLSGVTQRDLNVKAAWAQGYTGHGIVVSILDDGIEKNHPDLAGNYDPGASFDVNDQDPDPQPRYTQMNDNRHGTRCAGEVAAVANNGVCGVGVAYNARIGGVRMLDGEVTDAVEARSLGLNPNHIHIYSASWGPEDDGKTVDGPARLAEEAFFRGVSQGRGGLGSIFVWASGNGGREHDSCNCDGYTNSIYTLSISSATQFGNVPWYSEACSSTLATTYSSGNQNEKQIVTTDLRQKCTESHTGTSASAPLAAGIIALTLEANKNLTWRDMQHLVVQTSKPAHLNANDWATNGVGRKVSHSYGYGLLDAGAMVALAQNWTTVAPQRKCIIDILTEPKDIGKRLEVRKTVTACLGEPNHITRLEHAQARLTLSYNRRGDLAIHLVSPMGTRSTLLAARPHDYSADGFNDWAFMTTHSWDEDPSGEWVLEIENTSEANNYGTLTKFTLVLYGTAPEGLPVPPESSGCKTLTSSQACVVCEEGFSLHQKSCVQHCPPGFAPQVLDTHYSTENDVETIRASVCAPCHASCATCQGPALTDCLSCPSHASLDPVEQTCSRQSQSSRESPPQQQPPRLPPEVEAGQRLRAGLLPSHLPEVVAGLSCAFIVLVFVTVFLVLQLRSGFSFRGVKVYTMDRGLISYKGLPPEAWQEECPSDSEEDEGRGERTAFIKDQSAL
structure (smiles),measurement,setting,value
COc1ccc2c(c1OC)C(=O)OC2[C@H]1c2c(cc3c(c2OC)OCO3)CCN1C (stereo not given in full),Potency,[1],inactive
same,Potency,[2],inactive
same,Potency,[3],inactive
same,Potency,[4],inactive
NC(=O)Nc1sc(-c2ccc(F)cc2)cc1C(N)=O,Potency,[4],14.8 µM (active)
COc1ccc(C[C@@H](C)[C@@H](C)Cc2ccc(OC)c(OC)c2)cc1OC,Potency,[5],inactive
same,Potency,[6],inactive
same,Potency,[4],inactive
O=C1NC(=O)[C@@H](c2cn3c4c(cccc24)CCC3)[C@H]1c1c[nH]c2ccccc12,Potency,[2],928 nM (active)
CCCCCCCCc1ccc(CCC(N)(CO)CO)cc1,outcome,[7],inactive
same,Potency,[8],inactive
NS(=O)(=O)OC[C@@H]1C[C@@H](n2ccc3c(N[C@H]4CCc5ccccc54)ncnc32)C[C@H]1O,Potency,[1],inactive
same,Potency,[5],inactive
same,Potency,[2],inactive
same,Potency,[3],inactive
N#Cc1c(NC(=O)c2cccc3ccccc23)sc2c1CCCC2,Potency,[6],inactive
same,Potency,[2],261 nM (active)
Cn1cnc(=N)c2[nH]cnc21,Potency,[2],inactive
same,Potency,[3],inactive
same,Potency,[4],inactive
O=C(C=Cc1ccc(CN(CCO)CCc2c[nH]c3ccccc23)cc1)NO,Potency,[9],58.5 nM (active)
same,Potency,[4],0.118 µM (active)
Cn1c(Nc2ccc(C(F)(F)F)cc2)nc2cc(Oc3ccnc(-c4ncc(C(F)(F)F)[nH]4)c3)ccc21,Potency,[5],inactive
CC(C)c1cc(C(C)C)c(CC(=O)NS(=O)(=O)Oc2c(C(C)C)cccc2C(C)C)c(C(C)C)c1,Potency,[8],7.84 µM (active)
CN(CC(=O)N(Cc1ccc(C2CCCCC2)cc1)c1ccc(C(=O)O)c(O)c1)S(=O)(=O)c1c(F)c(F)c(F)c(F)c1F,Potency,[2],26100 nM (active)
CCOC(=O)C1=C(C)NC(=S)NC1c1cccc(O)c1 (stereo not given),Potency,[5],inactive
same,Potency,[4],inactive
c1cc(N[C@@H]2CCNC2)nc(-c2cnc3ccc(-c4cn[nH]c4)cn23)c1,Potency,Furin (Homo sapiens),24.1 µM (active)
same,Potency,[8],24.1 µM (active)
C[C@@H](NCc1cc2ccccc2[nH]1)c1cccc2ccccc12,Potency,[8],inactive
O=C(NCc1ccccc1)[C@H](Cc1ccccc1)NC(=O)[C@@H]1O[C@@H]1C(=O)NCCc1ccc(O)cc1,Potency,[1],inactive
same,Potency,[6],inactive
same,Potency,[2],inactive
same,Potency,[3],inactive
same,Potency,[4],inactive
COc1ccc(S(=O)(=O)Nc2cccnc2Nc2ccc(O)cc2)cc1,Potency,[1],928 nM (active)
same,Potency,[5],inactive
same,Potency,[6],inactive
same,Potency,[2],522 nM (active)
CC(=O)SCC(Cc1ccccc1)C(=O)NCC(=O)OCc1ccccc1 (stereo not given),Potency,[1],inactive
same,Potency,[2],inactive
same,Potency,[3],inactive
same,Potency,[4],inactive
CC(N[C@H]1CCCC[C@H]1NC(=O)c1ccc(Cl)cc1)c1cccc2ccccc12 (stereo not given in full),Potency,[2],26100 nM (active)
same,Potency,[3],20.8 µM (active)
same,Potency,[4],9.35 µM (active)
CCc1cc(C(C)=NOCc2ccc(C3CCCCC3)c(C(F)(F)F)c2)ccc1CN1CC(C(=O)O)C1,Potency,[1],inactive
same,Potency,[5],inactive
same,Potency,[6],inactive
same,Potency,[2],14700 nM (active)
same,Potency,[3],23.3 µM (active)
CNC(=O)c1cccc(-c2ccc3c(N4CCOC[C@H]4C)nc(N4CCOC[C@H]4C)nc3n2)c1,Potency,[9],585 nM (active)
same,Potency,[3],6.57 µM (active)
same,Potency,[4],2.64 µM (active)
same,Potency,Furin (Homo sapiens),inactive
same,Potency,[8],inactive
CC(=O)N1CCN(c2ccc(OCc3nn(C)c(C)c3-c3cccc4c(CCCOc5cccc6ccccc56)c(C(=O)O)n(Cc5cccnc5)c34)cc2)CC1,Potency,[1],inactive
same,Potency,[5],inactive
same,Potency,[6],inactive
same,Potency,[3],inactive
same,Potency,[4],inactive
O=C(Nc1cc2cc[nH]c2cn1)c1ccccc1,Potency,[3],10.4 µM (active)
same,Potency,[4],10.5 µM (active)
C[C@H]1COc2c(N3CCN(C)CC3)c(F)cc3c(=O)c(C(=O)O)cn1c23,Potency,Furin (Homo sapiens),24.1 µM (active)
same,Potency,[8],24.1 µM (active)
CC(C)(N)c1ccc(-c2nc3ccccc3nc2-c2ccccc2)cc1,Potency,[1],inactive
same,Potency,[5],1.65 µM (active)
same,Potency,[6],inactive
same,Potency,[2],737 nM (active)
same,Potency,[3],0.369 µM (active)
